High-throughput results: PubChem, National Center for Advancing Translational Sciences (NCATS)
ELG1 DNA repair – blocks ELG1-dependent DNA repair in HEK293T cells; Potency, µM (titrated, usually from 46.1 µM), for the others: at the highest dose activity change, negative = inhibition, actives largely listed as inhibitors; actives 2.3% (n = 330,000); HEK293T ELG1-luciferase reporter, luminescence, 16 h; DNA damage induced by 5-fluorouridine; further: on the % scale 0 is the no-effect control and ±100 the full control effect; nearly all actives have a fitted effect of over 55% in size
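Step one: seed 2,000 cells per well. Step two: pin-transfer compound or DMSO alongside 5-fluorouridine. Step three: incubate 16 hr, 37 °C, 5% CO2. Step four: add ONE-Glo, wait 30 min, read luminescence.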
ELG1 genotox – inducers of genotoxicity in HEK293T ELG1-luciferase cells; HEK293T ELG1-luciferase reporter, luminescence, 16 h; Potency, µM (series often up to 46 µM), without a hit: top-dose activity change, positive = activation, most hits filed as activators; actives 1.3% (n = 330,000); AID 504466; further: % of control where 0% means no effect; nearly all actives have a fitted effect of over 60% in size
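HEK293T cells expressing luciferase-tagged ELG1 were treated with compound or DMSO for 16 hr at 37°C. Luciferase activity was then read after 30 min with ONE-Glo at room temperature; rising signal flags genetic stress.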
NPC1 promoter act – activators of NPC1 promoter; Huh7 NPC1 promoter luciferase reporter, 24 h; Potency, µM (highest dose often 9.22 µM), without a hit: top-dose activation, usual class: activators; actives 2.4% (n = 320,000); AID 485313; further: % of control where 0% means no effect; nearly all actives have a fitted effect of over 60% in size
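NPC1 promoter–luciferase Huh7 cells; 24 h compound; luminescence.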
Rab9 prom act – activators of Rab9 promoter. Potency, µM (top dose mostly 9.22 µM), inactives show at the highest dose activation, negative = inhibition, actives largely listed as activators. Huh7 Rab9 promoter-luciferase reporter, luminescence, 24 h. actives 2.8% (n = 320,000); further: % of control where 0% means no effect; nearly all actives have a fitted effect of over 60% in size
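Measured in stably transfected Huh7 cells bearing a Rab9 promoter–luciferase construct: 24 h compound treatment at 37 °C, followed by luminescence detection.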
FLuc counter – counter-screen for miR-21 project: firefly luciferase inhibitors or activators; P08659; purified FLuc, Km substrates, luminescence inhibition; Potency, µM (series often up to 57.5 µM), inactives show at the top dose activity change, negative = inhibition, hits mostly inhibitors; actives 6.9% (n = 360,000); AID 588342;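 further: plate controls were vehicle for no effect and reference inhibitor for full effect; nearly all actives have a fitted effect of over 55% in size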
Target sequence (P08659 whole entry, looked up): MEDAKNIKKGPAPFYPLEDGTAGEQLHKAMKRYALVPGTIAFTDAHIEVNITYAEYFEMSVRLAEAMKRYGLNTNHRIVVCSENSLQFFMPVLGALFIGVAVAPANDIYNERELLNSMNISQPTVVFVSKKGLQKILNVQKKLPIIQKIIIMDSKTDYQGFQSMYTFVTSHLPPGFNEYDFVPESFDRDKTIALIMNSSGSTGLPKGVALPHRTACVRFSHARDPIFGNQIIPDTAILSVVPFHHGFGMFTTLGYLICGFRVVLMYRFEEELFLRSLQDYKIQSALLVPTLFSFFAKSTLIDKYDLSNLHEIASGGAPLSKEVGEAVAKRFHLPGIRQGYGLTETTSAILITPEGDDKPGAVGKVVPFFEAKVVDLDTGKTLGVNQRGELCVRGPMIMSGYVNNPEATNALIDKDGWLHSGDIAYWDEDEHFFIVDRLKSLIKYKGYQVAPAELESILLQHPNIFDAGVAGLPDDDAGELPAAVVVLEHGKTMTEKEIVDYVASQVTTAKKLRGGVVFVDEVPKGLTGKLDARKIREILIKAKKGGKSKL
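Purified P. pyralis luciferase, 10 nM final, with Km-level 10 uM D-luciferin and 10 uM ATP in 50 mM Tris acetate pH 7.5, 10 mM Mg acetate, 0.01% Tween-20, 0.05% BSA; 6-point qHTS titration about 60 µM downward; luminescence read.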
SMN2 splice up – increases expression of the SMN2 splice variant | HEK293 SMN2-luciferase splicing reporter, luminescence, 30-36 h | actives 2.8% (n = 210,000) | Potency, µM (highest dose often 46.1 µM), for the others: at the top dose activity change, positive = activation, usual class: activators | AID 1458; further: % of control where 0% means no effect; nearly all actives have a fitted effect of over 55% in size
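qHTS luciferase splicing reporter: luminescence rises when SMN2 exon 7 is included in transfected HEK293 cells. Compound exposure lasted 30-36 h at 37C, with 4.5 mM final sodium butyrate as control, followed by a ONE-Glo read.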
Numbers without * were called inactive; ? = inconclusive; . = not tested or not shown; [ ] = remark or other dose. The list is not random: actives were taken first. Their share in the collection is about 9.2%. The call rests on the fitted dose curve; in most records, active means well fitted curve in the direction sought with a large enough effect; inconclusive means small, poorly fitted or top-dose-only effect, or another doubt; inactive means no such curve, though single readings can be large; an effect the other way counts as inactive or inconclusive. Potency means the concentration at half of the fitted maximal effect.

SMILES	ELG1 DNA repair	ELG1 genotox	NPC1 promoter act	Rab9 prom act	FLuc counter	SMN2 splice up
O=C(NCc1ccc(F)cc1)c1cc2ccccc2o1	24%	4%	5%	9%	-12%	.
CCC(C)N(C(=O)CSc1nc2ccc(OC)cc2[nH]1)C1CCS(=O)(=O)C1 (centres undefined)	26%	0%	-3%	-6%	2%	.
COCCNC(=O)C1CCN(S(=O)(=O)c2c(C)noc2/C=C/c2cccs2)CC1	-3%	-2%	0%	-4%	3%	.
CC(C)(C)c1ccc(C(=O)Nc2nnc(C3=COCCO3)o2)cc1	11%	-3%	-3%	-2%	21µM*	.
CN=C1S/C(=C\c2ccc(OCC(=O)OC)c(OC)c2)C(=O)N1C	1%	2%	15%	-6%	17µM*	.
Cc1sc2nc3c(SC(C)C(=O)O)cc(C(=O)c4ccccc4O)cn3c(=O)c2c1C (centres undefined)	10%	5%	-5%	-11%	21µM*	13%
C[C@@H](CC#N)CN1CC[C@H](C(C)(C)C)CCC1=O	17%	3%	-2%	-6%	0%	.
CCC(C)NC(=S)N(CCc1ccccc1)Cc1cc2cc(OC)c(OC)cc2[nH]c1=O (centres undefined)	6.5µM*	-6%	1%	-2%	-1%	7%
O=C(Nc1cccc(C(=O)Nc2cccc(Br)c2)c1)c1ccccc1	-25%	-2%	-2%	15%	?	.
Cc1ccccc1NC(=O)NNC(=O)c1ccc2ccccc2c1	15%	7%	-1%	-3%	-1%	.
CN(C)c1ccc(/C=N/NC(=O)c2ccc(CN3CCOCC3)cc2)cc1Br	?	-5%	-13%	-1%	19µM*	-38%
COc1ccc(C(=O)c2ccc(OC)c(OC)c2)cc1OC	18%	0%	-2%	-7%	3%	-13%
COc1ccccc1NC(=O)C(Cc1ccccc1)NS(=O)(=O)c1ccc2c(c1)CCN2C(C)=O (centres undefined)	.	.	.	.	-10%	5%
CCNC(=O)C1CCN(Cc2cc3ccccc3n2Cc2ccc(C)cc2)CC1	.	.	.	.	-8%	.
CCOc1cc(CNc2ncn[nH]2)ccc1OCC(=O)NC(C)(C)C	16%	3%	-4%	-3%	-1%	.
CC(=O)c1ccc(N2CCN(C(=O)c3cc4c(-c5ccccc5F)nn(C)c4s3)CC2)cc1	18µM*	-15%	2%	2%	-3%	-23%
Cc1ccc2cc(CN(Cc3ccco3)S(=O)(=O)c3c(C)ccc4nsnc34)c(=O)[nH]c2c1	?	-14%	1%	-2%	-13%	35µM*
Cc1ccc(-c2nnc3cccc(Cl)n23)cc1	-8%	2%	1%	-2%	-6%	-10%
O=c1[nH]c2ccccc2nc1/C=C/c1ccccc1	?	?	4µM*	1.8µM*	1.9µM*	.
COc1ccc(CCNC(=O)CCCCn2c(=O)c3ccccc3n(Cc3cc(C)ccc3C)c2=O)cc1OC	.	.	.	.	-2%	1%
Cc1cccc(NC(=S)NNC(=O)c2cccc([N+](=O)[O-])c2)c1	-6%	-2%	-5%	2%	?	.
N#Cc1c(NC(=O)c2cccc(S(=O)(=O)Nc3ccc(C(=O)O)cc3)c2)sc2c1CCCC2	?	8%	-1%	0%	19µM*	.
O=C(Cn1c(=O)c(C(F)(F)F)nc2ccccc21)Nc1cccc(Br)c1	.	.	.	.	0%	.
Cc1ccccc1C(=O)Nc1nc2c(s1)CC(C(C)(C)C)CC2 (centres undefined)	.	.	.	.	6µM*	.
Cc1ccn2cc(CSc3ccccc3)nc2c1	?	3.7µM*	1.3µM*	1.4µM*	4.8µM*	13µM*
SMILES	ELG1 DNA repair	ELG1 genotox	NPC1 promoter act	Rab9 prom act	FLuc counter	SMN2 splice up
CN(C)c1ccc(NC(=S)NC(=O)/C=C/c2ccc(Cl)cc2)cc1	?	11%	16%	21%	4.8µM*	44%
COc1ccc(/C=C/C=C2\N=C(SC)SC2=O)cc1	?	2%	25%	18%	5.4µM*	.
Cc1ccc(C(=O)N/C(=C\c2ccco2)C(=O)N2CCOCC2)cc1C	21µM*	-6%	10%	0%	-2%	.
CC(=O)c1cccc(NC(=O)C2CCN(S(=O)(=O)c3cccs3)CC2)c1	?	-6%	0%	-5%	5%	-3%
COc1cccc2cc(C(=O)NCc3ccc(C)cc3)c(=O)oc12	5%	2%	-3%	-5%[1.84 µM]	-2%	.
Cc1ccc(-n2c(C)csc2=N)cc1	?	5.2µM*	3.2µM*	2µM*	5.4µM*	11µM*
CCc1ccc2oc(-c3cccc(N)c3)nc2c1	?	?	0.56µM*	1.6µM*	0.24µM*	6.3µM*
COc1cc(N2CCCC2)c(OC)cc1/C=C(/C#N)c1cccc(F)c1	?	0%	6%	0%	-12%	12%
O=C(COc1ccccc1Cl)N1CCc2ccccc2C1	?	7%	15%	28%	?	.
COc1ccc(/C=C2\SC(=S)N(CCC(=O)N3CCOCC3)C2=O)cc1	1%	-1%	-1%	-15%	?	.
CC(C)C(=O)OCC(=O)Nc1ccc(N=Nc2ccccc2)cc1	?	21µM*	2.5µM*	0.79µM*	?	11µM*
CC(=O)c1cccc(NC(=O)CN(C)S(=O)(=O)c2ccc3c(c2)CC(C)N3C(C)=O)c1 (centres undefined)	-4%	-10%	2%	-6%	-1%	.
CC(C)C(=O)O/N=C1\CCS(=O)(=O)c2sccc21	13%	2%	-9%	2%	3%	-8%
O=C(Nc1nc2ccccc2[nH]1)C1CC1	18%	10%	-15%	0%	?	10µM*
COc1ccc(C(=O)Nc2nccs2)cc1OC	?	?	27%	?	?	7.1µM*
O=C(Nc1nnc(SCc2ccccc2)s1)C1=COCCO1	?	?	3.5µM*	3.5µM*	?	.
CC(C)OC(=O)n1c(=S)oc2ccccc21	?	10%	12%	0%	-8%	-29%
CCN(CC(=O)Nc1ccc(C(C)=O)cc1)CC(=O)Nc1ccccc1C(F)(F)F	-13%	0%	-3%	-7%	-2%	.
O=C(c1ccccc1)c1cc2ccccc2oc1=O	?	10%	16%	13%	-12%	.
COCCNC(=O)CN(Cc1cccs1)C(=O)CCC(=O)Nc1nccs1	?	-8%	-3%	-8%	0%	.
O=C(NCc1cccc(Cl)c1)C1CCCN(c2ncnc3onc(-c4ccc(F)cc4)c23)C1 (centres undefined)	.	.	.	.	-10%	.
